Each structure is given as a SMILES string. The source made the active and inactive calls. Unless noted, the rule behind the calls is not given here.

Experiment [1] in a line: resazurin metabolic signal in HepG2 cells – cell-based, resazurin fluorescence, 24 h, PK04 Diversity Set, profiling panel (AID 1172). Note: test concentration not given here. The settings on record: HepG2 viability, higher = more signal.
The nature of experiment [2]: budding yeast growth changes without added modifier – OD600, strain BY4716, 24 h, basal condition, primary screen (AID 1173). The settings on record: S. cerevisiae BY4716 growth, OD600, 24 h; higher = more signal, called active from +8 up or from −8 down.
The nature of experiment [3]: viability profiling in MM1S myeloma cells – cell-based, resazurin fluorescence, basal, 24 h, PK04 Diversity Set, profiling panel (AID 1174).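 Note: MM1S multiple myeloma cell line; test concentration not given here.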 The conditions noted are these: higher = more signal, called active from +8 up or from −8 down.
Experiment [4] has as its target Dihydroorotate dehydrogenase (quinone), mitochondrial (Plasmodium falciparum (isolate 3D7)) (UniProt Q08210). As to the kind of experiment: inhibition of P. falciparum DHODH – biochemical, C-terminal His tag, absorbance 600 nm, primary screen (AID 1175).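 Note: recombinant parasite enzyme with a five histidine tag at its C terminus; test concentration not given here.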 The settings on record: PfDHODH enzyme, DCIP absorbance 600 nm; higher = more signal, called active from +8 up or from −8 down.

A short description of experiment [5]: inhibition of PAO1 biofilm formation – strain PAO1, LB-PBS medium, absorbance 600 nm, primary screen (AID 1176). Note: test concentration not given here. The conditions noted are these: P. aeruginosa PAO1 growth/biofilm, A600, 12 h; higher = more signal.
A short description of experiment [6]: growth modulation of vineyard yeast isolate – strain RM11-1a, OD600, basal, 24 h, primary screen (AID 1177).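 Note: cultures grown under basal conditions with no added stressor; test concentration not given here.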 The conditions noted are these: S. cerevisiae RM11-1a growth, OD600, 24 h; higher = more signal, called active from +8 up or from −8 down.
Experiment [7] in a line: growth of efflux-deficient E. coli DRC39 – strain DRC39, OD650, 24 h, E. coli filamentation inducers, primary screen (AID 1178).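 Note: growth measured as culture turbidity by optical density at 650 nm; test concentration not given here.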 The conditions noted are these: E. coli DRC39 acrAB, higher = more signal, called active from +8 up or from −8 down.
The nature of experiment [8]: growth of efflux-deficient E. coli DRC39 – strain DRC39, OD650, 48 h, E. coli filamentation inducers, primary screen (AID 1179).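 Note: screen aims at cell division blockers that make cells filament.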 The settings on record: E. coli DRC39 delta-acrAB growth, higher = more signal, called active from +8 up or from −8 down.
The nature of experiment [9]: viability profiling in RPMI8226 myeloma cells – cell-based, resazurin fluorescence, basal, 24 h, PK04 Diversity Set, profiling panel (AID 1180).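 Note: RPMI8826 multiple myeloma cell line at 5000 cells per well; test concentration not given here.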 The settings on record: higher = more signal. On the technique in general: The colour change of resazurin is a common sign of viable cells or microbes.
Experiment [10] has as its target E3 ubiquitin-protein ligase XIAP (Homo sapiens) (UniProt P98170). The experiment is described as follows: small molecules binding XIAP protein – biophysical, small-molecule microarray, fluorescence 635 nm, primary screen (AID 1181).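 Note: score merges 667 nm emission and signal to noise over triplicate slides.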 The settings on record: higher = more signal.

Sequence of Dihydroorotate dehydrogenase (quinone), mitochondrial (Plasmodium falciparum (isolate 3D7)) (Q08210 whole entry, looked up): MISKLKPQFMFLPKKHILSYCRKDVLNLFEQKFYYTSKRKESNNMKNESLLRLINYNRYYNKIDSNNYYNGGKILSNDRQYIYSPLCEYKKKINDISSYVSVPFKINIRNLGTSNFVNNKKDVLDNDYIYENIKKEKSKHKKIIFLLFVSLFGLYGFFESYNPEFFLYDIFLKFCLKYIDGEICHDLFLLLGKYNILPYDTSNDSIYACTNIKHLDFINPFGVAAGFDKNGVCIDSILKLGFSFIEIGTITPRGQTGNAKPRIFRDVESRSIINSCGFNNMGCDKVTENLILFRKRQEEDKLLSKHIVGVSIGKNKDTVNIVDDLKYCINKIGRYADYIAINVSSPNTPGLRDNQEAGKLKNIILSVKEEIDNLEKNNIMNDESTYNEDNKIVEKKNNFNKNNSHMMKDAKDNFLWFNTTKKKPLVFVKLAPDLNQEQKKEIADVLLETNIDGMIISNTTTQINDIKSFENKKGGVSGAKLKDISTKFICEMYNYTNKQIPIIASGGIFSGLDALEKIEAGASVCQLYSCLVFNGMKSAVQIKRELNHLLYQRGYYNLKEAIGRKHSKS
Sequence of E3 ubiquitin-protein ligase XIAP (Homo sapiens) (P98170 whole entry, looked up): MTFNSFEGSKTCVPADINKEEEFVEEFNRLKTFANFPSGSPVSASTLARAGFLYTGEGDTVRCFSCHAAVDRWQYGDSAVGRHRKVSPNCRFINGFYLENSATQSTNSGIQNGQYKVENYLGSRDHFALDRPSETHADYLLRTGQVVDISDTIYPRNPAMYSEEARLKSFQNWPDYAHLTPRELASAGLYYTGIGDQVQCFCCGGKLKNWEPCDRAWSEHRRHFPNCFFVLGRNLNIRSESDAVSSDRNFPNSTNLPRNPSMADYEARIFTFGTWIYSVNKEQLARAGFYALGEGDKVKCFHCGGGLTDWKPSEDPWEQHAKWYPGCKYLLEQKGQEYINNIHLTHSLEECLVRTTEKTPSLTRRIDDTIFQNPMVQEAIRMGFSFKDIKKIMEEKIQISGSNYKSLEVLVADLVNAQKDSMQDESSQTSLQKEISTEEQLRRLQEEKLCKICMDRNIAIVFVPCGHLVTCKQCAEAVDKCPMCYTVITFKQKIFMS

As for `O=C1O[C@H](c2ccccc2)[C@H](c2ccccc2)N2[C@H]1[C@@H](C(=O)Nc1nc3ccccc3s1)[C@]1(C(=O)Nc3ccc(C#CC4(O)CCCCCC4)cc31)[C@H]2c1ccc(OCCO)cc1`, the z-score in experiment [1] is -0.43; in experiment [2], 1.16 (inactive); in experiment [3] it was -1.4 (inactive); in [5], 4.15 (inactive); in [6] it was 0.773 (inactive); in experiment [7] it was -0.34 (inactive). For the same molecule, the z-score in experiment [8] is -0.706 (inactive); in [9], -1.1. In addition, the composite z-score in experiment [4] is -0.568 (inactive); in experiment [10], 0.167.
As to `[N-]=[N+]=NCc1ccccc1[C@H]1OC(c2ccc(OCCCO)cc2)=N[C@@]1(Cc1ccccc1)C(=O)NCc1ccccc1`, the z-score is 0.294 in [1]; -0.223 (inactive) in experiment [2]; -0.666 (inactive) in [3]; 0.702 (inactive) in [5]; 0.747 (inactive) in experiment [6]; 0.431 (inactive) in [7]. The results for the z-score in experiment [8] and in experiment [9] were 0.0009 (inactive) and -0.34, respectively. The composite z-score in experiment [4] is -0.407 (inactive); in experiment [10] it was 0.58.
As for `[N-]=[N+]=Nc1ccccc1C[C@]1(C(=O)NCC(O)CO)N=C(c2ccc(OCCCO)cc2)O[C@H]1c1ccccc1N=[N+]=[N-]` (stereo not given in full), the z-score was -1.01 in experiment [1]; -1.14 (inactive) in experiment [2]; -2.08 (inactive) in [3]; -0.428 (inactive) in experiment [5]; 1.52 (inactive) in [6]; -0.0211 (inactive) in experiment [7]. Besides, the results for the z-score in experiment [8] and in [9] were 0.622 (inactive) and -1.99, respectively. Also, the composite z-score in experiment [4] is 0.139 (inactive); in experiment [10], 0.0968.
In the case of `C=C(COC)/C(=C/C[C@@H](OC(C)=O)c1ccc(CO)o1)c1cnc2ccccc2c1`, the z-score in [1] is -0.956; in [2] it was -0.677 (inactive); in [3], 0.915 (inactive); in experiment [5] it was 0.579 (inactive); in experiment [6], 0.704 (inactive); in experiment [7], 0.685 (inactive). Also, the z-score was -0.0551 (inactive) in experiment [8] and 0.47 in [9]. Further, the composite z-score in experiment [4] was -8.64 (active); in experiment [10], 0.0225.
For `COc1ccc([C@H]2C[C@H]3C(Br)=C[C@@H]2C(=O)[C@]32CO2)cc1`, the z-score in experiment [1] was 0.158; in experiment [2] it was -6.22 (inactive); in [3] it was -0.0566 (inactive); in [5] it was -0.647 (inactive); in [6], 0.844 (inactive); in experiment [7], 1.75 (inactive). Moreover, the z-score is 0.406 (inactive) in experiment [8] and 0.869 in experiment [9]. In addition, the composite z-score was 1.03 (inactive) in experiment [4] and -0.0292 in experiment [10].
As to `CCOC(=O)C[C@H]1[C@H](OC(=O)c2cc3ccccc3oc2=O)[C@@H](NC(=O)C2CCCCC2)c2cc(OCCCO)ccc2N1C(=O)c1ccccc1`, the z-score in experiment [1] was -0.687; in experiment [2] it was -0.797 (inactive); in experiment [3], 0.0797 (inactive); in experiment [5], -0.259 (inactive); in [6] it was -0.403 (inactive); in [7], 1.65 (inactive). The results for the z-score in [8] and in [9] were 0.612 (inactive) and 0.285, respectively. Further, the composite z-score was -2.85 (inactive) in [4] and -0.214 in [10].
For `COCCCNC(=O)C1N=C(c2ccc(OCCCO)cc2)N(c2ccccc2)O1` (stereo not given), the z-score in [1] was 0.522; in experiment [2] it was -0.5 (inactive); in experiment [3] it was -0.441 (inactive); in experiment [5], -1.45 (inactive); in [6], 0.254 (inactive); in experiment [7] it was 0.516 (inactive). Moreover, the z-score was 1.03 (inactive) in [8] and 0.694 in experiment [9]. For the same molecule, the composite z-score is 0.0216 (inactive) in [4] and 0.819 in experiment [10].
On to `C=CCN1C(=O)[C@]2(O[C@H](CCO)[C@@H]([Si](C)(C)c3ccc(OC)cc3)[C@@H]2C)c2cc(N3CCCCC3=O)ccc21`, for which the z-score in experiment [1] was -3.6; in experiment [2] it was 1.22 (inactive); in experiment [3], -5.89 (inactive); in [5], -0.577 (inactive); in experiment [6] it was 2.97 (inactive); in [7], 0.575 (inactive). Besides, the z-score in [8] is -0.648 (inactive); in experiment [9] it was -6.02. For the same molecule, the composite z-score in [4] was -1.45 (inactive); in experiment [10] it was -0.258.
Regarding `COC(=O)[C@@]1(Cc2ccccc2)[C@H]2c3cc(C(=O)N(C)C)n(CCSCCO)c3C[C@H]2CN1C(=O)c1ccccc1`, the z-score in experiment [1] is -0.821; in experiment [2], 0.319 (inactive); in [3] it was -0.345 (inactive); in [5] it was 0.15 (inactive); in experiment [6] it was 0.152 (inactive); in [7] it was -0.976 (inactive). For the same molecule, the z-score in experiment [8] was -0.68 (inactive); in [9], -0.151. Further, the composite z-score was -0.394 (inactive) in experiment [4] and 0.212 in experiment [10].
Consider `COCCOC(=O)N1C(=O)[C@@]2(c3cc(C#CC4(O)CCCCCC4)ccc31)[C@H](c1ccc(O)cc1)N1[C@H](c3ccccc3)[C@H](c3ccccc3)OC(=O)[C@H]1[C@@H]2C(=O)Nc1nc2ccccc2s1`, for which the z-score in experiment [1] was -0.181; in experiment [2], -0.213 (inactive); in experiment [3] it was 0.0851 (inactive); in [5] it was 0.51 (inactive); in [6] it was 0.443 (inactive); in experiment [7] it was -0.239 (inactive). Moreover, the values for the z-score in experiment [8] and in [9] were 0.208 (inactive) and -0.815, respectively. Also, the composite z-score in experiment [4] is 0.811 (inactive); in experiment [10], 0.0679.
With `CC1(C)[C@@H]2CC(C(O)C3C=CC4C(=O)N(c5ccccc5)C(=O)C4N3Nc3ccccc3)=C[C@H]1C2` (stereo not given in full), the z-score in experiment [1] was 0.0594; in [2] it was -3.01 (inactive); in experiment [3] it was -0.852 (inactive); in [5] it was 0.711 (inactive); in experiment [6], -0.0064 (inactive); in experiment [7] it was -0.441 (inactive). Further, the results for the z-score in experiment [8] and in experiment [9] were -0.328 (inactive) and -1.08, respectively. For the same molecule, the composite z-score in experiment [4] was 0.232 (inactive); in [10], 0.169.
Regarding `CCOC(=O)C1=CCC(c2ccccc2)N(S(=O)(=O)CC[Si](C)(C)C)C1` (stereo not given), the z-score was 1.17 in experiment [1]; -1.48 (inactive) in [2]; 0.406 (inactive) in [3]; -0.461 (inactive) in [5]; -0.0286 (inactive) in experiment [6]; -0.117 (inactive) in experiment [7]. The values for the z-score in experiment [8] and in experiment [9] were 1.05 (inactive) and 0.681, respectively. Moreover, the composite z-score is 0.49 (inactive) in experiment [4] and -0.192 in [10].
